Source: PubChem BioAssay (Sanford-Burnham Center for Chemical Genomics)
NALP1 inh: NALP1 inhibition; inhibition, % at 10 µM; S. cerevisiae NALP1/ASC/caspase-1 growth, X-gal OD620, 72 h; 280,000 compounds, 0.61% hits; AID 2071; in the data active = inhibition mostly above about 24%, no sharp cut-off; inactive = mostly below about 32%
tim10-1 inh: growth inhibitors of tim10-1 mutant yeast; S. cerevisiae tim10-1 ts strain growth, BacTiter-Glo, 24 h; inhibition, % at 20 µM; 330,000 compounds, 2.2% hits; AID 463190;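 active = inhibition of at least 40%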;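 also: mutant grown at 25 °C; 0% = DMSO wells with yeast and 100% = wells holding no yeast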
TIM10 inh: growth inhibitors of TIM10 yeast strain | 330,000 compounds, 1.4% hits | S. cerevisiae TIM10 strain growth, BacTiter-Glo luminescence, 24 h | AID 463195 | inhibition, % at 10 µM;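 active = inhibition of 40% or more at the single tested concentration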;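 also: wild-type TIM10 isogenic control strain grown at permissive 25 °C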
tim23-1 inh: tim23-1 yeast growth inhibition | S. cerevisiae tim23-1 growth, BacTiter-Glo luminescence, 24 h | inhibition, % at 20 µM | 330,000 compounds, 1.3% hits;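 active = growth inhibition of the mutant yeast at or above 50%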;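 also: temperature-sensitive mutant grown at 25 °C; plate controls were DMSO-treated mutant yeast for no effect and medium wells lacking yeast for full effect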
NALP3 yeast inh: inhibitors of NALP3 inflammasome in yeast; Yeast reconstituted NLRP3/ASC/caspase-1, beta-gal luminescence, 24 h; inhibition, % at 10 µM; 330,000 compounds, 0.39% hits;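 active = inhibition of 50% or more; inactive = inhibition below 50%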;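 also: plate controls were induced DMSO wells for no effect and uninduced yeast grown without galactose for full effect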
tim10-1 conf: tim10-1 yeast growth inhibition, confirmed; shares compounds with tim10-1 inh; S. cerevisiae tim10-1 ts strain growth, BacTiter-Glo, 24 h; inhibition, % at 20 µM; 7,400 compounds, 56% hits;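 active = inhibition of yeast growth at or above a set limit in either of two repeat tests at 20 µM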;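 also: tim10-1 mutant grown at permissive 25 °C to find synthetic lethal compounds; 0% = DMSO yeast wells and 100% = medium wells without yeast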
* hit, by the source's call; . = no result given. Rows were chosen to be rich in hits. Some 4% of all compounds tested hit in one or more screens of this group.

SMILES	NALP1 inh	tim10-1 inh	TIM10 inh	tim23-1 inh	NALP3 yeast inh	tim10-1 conf
O=C(O)c1ccccc1-c1ccccc1C(=O)NCc1ccccc1Cl	4	-15	2	-16	13	.
CN(C)CC(C)(C)CNC(=O)CC1C(=O)NCCN1Cc1ccc(-c2ccccc2)cc1 (stereo not given)	8	-7	-8	13	21	.
CCOc1ccc(N(CC(=O)Nc2ccc(OC)cc2OC)S(=O)(=O)c2c(C)[nH]c(=O)[nH]c2=O)cc1	18	5	12	8	11	.
Cc1ccc(S(=O)(=O)N=S(CCO)CCO)cc1	19	-14	-2	4	-8	.
COc1ccc(C(=O)N/N=C\C(C)=C\c2ccccc2)cc1OC	.	8	20	28	-2	.
Cc1cc(CC(=O)O)c2oc(-c3ccoc3)cc(=O)c2c1	.	10	3	11	6	.
O=[N+]([O-])c1ccc(Cc2ccccn2)c([N+](=O)[O-])c1	.	-7	-17	23	4	.
CCc1cccc(NS(=O)(=O)c2ccc(-n3cccn3)cc2)c1	11	50*	12	38	1	18
COc1cccc(NC(=O)C2CCN(S(=O)(=O)c3ccc4c(c3)C(C)(C)C(=O)N4C)CC2)c1	26	-15	0	-8	6	.
Cc1sc(NC(=O)c2ccco2)c(C(c2cccnc2)N2CCCC2)c1C (stereo not given)	6	52*	22	49	0	45*
S=C(NCCc1ccccc1)Nc1ccc(Br)cc1	50	14	24	26	37	.
Cc1nc2cc(Cl)ccc2c(=O)n1Cc1ccncc1	1	6	-2	1	5	.
O=S(=O)(c1ccc(N2CCC(c3ccc(Cl)cc3)=N2)cc1)N(CCO)CCO	8	55*	27	37	4	48*
CCc1cc(=O)oc2cc(OC3CCCCC3=O)ccc12 (stereo not given)	12	43*	5	35	5	13
COc1ccccc1C(=O)NC(=O)COC(=O)c1cnc(C)cn1	.	20	13	7	16	.
C=CCN1C(=O)C(O)(CC(=O)c2ccc(-n3cccc3)cc2)c2ccccc21 (stereo not given)	29	43*	29	39	12	36*
COc1ccc(C2c3sc(=O)[nH]c3SCC2C(N)=O)cc1 (stereo not given)	-6	1	10	-1	5	.
O=C(O)c1ccccc1C(=O)Nc1c(-c2ccccc2)nc2ccccn12	15	7	-5	4	7	.
COc1ccc(Nc2c3ccccc3nc3ccccc23)cc1	.	-20	-19	-1	7	.
CCOc1c(Cl)cc(/C=C/C(=O)N(CC)CC(=O)NCc2cccs2)cc1OC	.	7	-3	13	15	.
CC1CCN(Cc2nnnn2-c2ccc(Cl)cc2)CC1	15	56*	17	50	1	37*
NC(=O)C1CCCN(C(=O)c2cccc(NC(=O)c3cccs3)c2)C1 (stereo not given)	.	2	4	14	6	.
Cc1nc2scc(C)n2c(=O)c1S(=O)(=O)N1CCN(c2cccc(C(F)(F)F)c2)CC1	-5	50*	17	47	0	43*
O=C(/C=C/c1ccncc1)c1ccc2c(c1)OCCO2	14	46*	32	25	26	38*
O=C(CN1C(=O)c2ccccc2C1=O)Nc1cccc(S(=O)(=O)Nc2ccccc2Cl)c1	-7	28	1	8	-8	.
SMILES	NALP1 inh	tim10-1 inh	TIM10 inh	tim23-1 inh	NALP3 yeast inh	tim10-1 conf
CC(=O)c1ccc(OCCOc2ccc(C#N)cc2)cc1	11	11	10	17	10	.
CCOc1ccccc1CNC(=O)c1ccc(NC(=O)C2=CSCCO2)cc1	10	45*	9	36	12	6
N=c1oc2ccc(Br)cc2cc1C(=O)NCc1ccccc1	16	36	19	26	-10	.
O=S(=O)(c1ccc(-c2nc3ccccc3s2)cc1)N1CCCC1	13	3	9	1	0	.
CCOC(=O)CSc1nc(C2CC2)nc2ccccc12	18	40*	20	29	32	3
Cc1ccc(Sc2oc(/C=N/n3cnnc3)cc2Br)cc1	22	46*	20	35	29	17
Cc1cc(C)n(CCc2nc(-c3ccc(F)cc3)cs2)n1	22	45*	37	30	-1	38*
COCCn1nnnc1C(CC(C)C)N1CCN(c2nc3ccccc3s2)CC1 (stereo not given)	5	44*	25	37	16	32*
COc1ccc(CNC(=O)CCN2C(=O)[C@@H]3Cc4ccccc4CN3C2=O)cc1	-3	-4	-7	10	-2	.
C#CCOCCOCCOCCNc1nc(N2CCN(C(=O)C([C@@H](C)O)n3cc([C@@H](N)CCCCN)nn3)CC2)nc(N2CCN(C(=O)C([C@@H](C)O)n3cc([C@@H](N)CCCCN)nn3)CC2)n1 (stereo not given in full)	.	-3	-1	0	23	.
Cc1cc2ccccn2c1C(=O)c1ccc(F)cc1	11	-9	-7	12	48	.
COC(=O)/C=c1\[nH]c2nnc(C)n2c1=O	.	-5	7	2	16	.
COc1ccc(C)cc1NC(=O)CCCN1C(=O)CN(C)C1=O	.	3	1	4	-4	.
Cc1cccc(CNC(=O)c2ccc(NC(=O)C3=CSCCO3)cc2)c1	4	50*	16	43	24	21
CC(C)(C)C(=O)Nc1cccc(-c2nc3ccccc3c(=O)o2)c1	8	40*	25	37	22	48*
Cc1ccc2oc(C(=O)N3CCN(Cc4ncccc4C)CC3)c(C)c2c1	-1	41*	27	40	16	18
Cc1cc(-c2ccc(C)c(S(=O)(=O)NCc3ccc(Br)cc3)c2)on1	2	43*	0	46	19	-7
O=Cc1ccc(OC(=O)c2cc(Cl)nc3ccccc23)cc1	35	44*	14	27	5	21
CCOC(=O)C1=C(CN2CCN(C(=O)c3ccco3)CC2)NC(=O)NC1c1ccc(OC)cc1 (stereo not given)	16	0	6	10	5	.
COc1cccc(C(=O)/C=C/c2ccc(OCC#N)c(OC)c2)c1	16	43*	38	38	12	31
COc1ccc(N2CCN(S(=O)(=O)CCNC(=O)/C=C/c3ccc4c(c3)OCO4)CC2)cc1	.	-6	4	-12	14	.
CN(c1ccccc1)C1CCCCC1NS(=O)(=O)c1ccc(Cl)cc1 (stereo not given)	19	50*	26	33	24	36*
COc1ccc(/C(N)=N/OC(=O)CCCc2ccccc2)cc1OC	23	29	6	6	21	.
CCC(C)NC(=O)c1c(N)n(/N=C/c2ccccn2)c2nc3ccccc3nc12 (stereo not given)	10	42*	35	2	-3	17
